The results in this text go back to PubChem BioAssay.

The structures appear in SMILES notation. Where “and” joins values, the source holds several entries; their conditions need not be identical. Equal values may be shown once. More than one record can exist for a structure, and the calls need not agree. Calls of active or inactive are those of the source.

The nature of experiment [1]: optical density shifts of acrAB sulA E. coli – strain DRC41, OD650, 48 h, E. coli filamentation inducer project, primary screen (AID 1152).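 Further: E. coli MC1000 strain DRC41 lacking acrAB efflux pump and sulA.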 To be noted: higher = more signal, called active from +8 up or from −8 down.
The nature of experiment [2]: probe aLefty1 binding on compound microarray – biochemical, small-molecule microarray, 635/667 nm fluorescence, primary screen (AID 1153).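 Further: score merges spot fluorescence with signal-to-noise ratio from the scanned slide images.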 The following applies: higher = more signal.
Experiment [3] is described as follows: plasmodial surface anion channel blockers, osmotic lysis – cell-based, P. falciparum Indochina, OD700, 1 h, primary screen (AID 1154). To be noted: P. falciparum Indochina infected RBC osmotic lysis, higher = more signal, called active from +8 up or from −8 down.
A short description of experiment [4]: plasmodial surface anion channel blockers, osmotic lysis – cell-based, P. falciparum Indochina, OD700, 2 h, primary screen (AID 1155).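 Further: lysis reports solute entry through the parasite surface anion channel PSAC.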 To be noted: P. falciparum Indochina infected erythrocytes, higher = more signal, called active from +8 up or from −8 down.
A short description of experiment [5]: changes in parasitized red cell lysis, either direction – P. falciparum Indochina, OD700, 3 h, PSAC antagonist project, primary screen (AID 1156). To be noted: P. falciparum-infected erythrocytes, osmotic lysis, higher = more signal, called active from +8 up or from −8 down.
The nature of experiment [6]: plasmodial surface anion channel blockers, osmotic lysis – cell-based, P. falciparum Indochina, OD700, 18 h, primary screen (AID 1157). The following applies: P. falciparum Indochina infected erythrocytes, osmotic lysis OD700, 18 h; higher = more signal, called active from +8 up or from −8 down.
The nature of experiment [7]: S6 kinase pathway phospho-S6 level changes – cell-based, A549, cytoblot, luminescence, serum-stimulated, primary screen (AID 1158).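 Further: serum-stimulated A549 lung adenocarcinoma cells; signal is phosphorylated S6 detected by cytoblot immunostaining with HRP secondary.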 To be noted: 5 h, higher = more signal.
Experiment [8] has as its target NADPH oxidase 2 (Homo sapiens) (UniProt P04839). The experiment can be described thus: compounds shifting NOX2 Amplex Red fluorescence – cell-based, HEK293-NOX2, PMA-stimulated, NOX inhibitor project, primary screen (AID 1159). Further: test concentration not given here. The following applies: 45 min, higher = more signal, called active from +8 up or from −8 down.
Experiment [9] deals with NADPH oxidase 4 (Homo sapiens) (UniProt Q9NPH5). Kind of experiment: compounds shifting NOX4 Amplex Red fluorescence – cell-based, HEK293-NOX4, tetracycline-induced, NOX inhibitor project, primary screen (AID 1160). The following applies: HEK293-NOX4, Amplex Red H2O2 fluorescence, 45 min; higher = more signal, called active from +8 up or from −8 down.
Chain of NADPH oxidase 4 (Homo sapiens) (Q9NPH5 whole entry, looked up): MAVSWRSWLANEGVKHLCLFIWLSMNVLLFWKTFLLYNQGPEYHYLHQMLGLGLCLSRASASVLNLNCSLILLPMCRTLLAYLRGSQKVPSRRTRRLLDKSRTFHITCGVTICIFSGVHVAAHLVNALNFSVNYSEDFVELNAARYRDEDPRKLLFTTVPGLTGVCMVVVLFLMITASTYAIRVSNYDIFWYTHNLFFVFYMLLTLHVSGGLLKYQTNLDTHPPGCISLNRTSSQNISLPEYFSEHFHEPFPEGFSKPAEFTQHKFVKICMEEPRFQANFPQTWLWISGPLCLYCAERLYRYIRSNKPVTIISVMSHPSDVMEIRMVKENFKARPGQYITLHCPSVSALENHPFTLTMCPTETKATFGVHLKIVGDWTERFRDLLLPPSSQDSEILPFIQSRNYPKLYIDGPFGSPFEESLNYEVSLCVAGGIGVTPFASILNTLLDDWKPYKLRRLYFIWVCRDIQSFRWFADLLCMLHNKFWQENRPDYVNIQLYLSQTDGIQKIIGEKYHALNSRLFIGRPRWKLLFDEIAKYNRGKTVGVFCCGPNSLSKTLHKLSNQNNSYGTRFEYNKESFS
Experiment [10] concerns the target NADPH oxidase 5 (Homo sapiens) (UniProt Q96PH1). The experiment can be described thus: compounds shifting NOX5 Amplex Red fluorescence – cell-based, HEK293-NOX5, NOX inhibitor project, primary screen (AID 1161). To be noted: HEK293-NOX5, ionomycin, 45 min, higher = more signal.

Chain of NADPH oxidase 2 (Homo sapiens) (P04839 whole entry, looked up): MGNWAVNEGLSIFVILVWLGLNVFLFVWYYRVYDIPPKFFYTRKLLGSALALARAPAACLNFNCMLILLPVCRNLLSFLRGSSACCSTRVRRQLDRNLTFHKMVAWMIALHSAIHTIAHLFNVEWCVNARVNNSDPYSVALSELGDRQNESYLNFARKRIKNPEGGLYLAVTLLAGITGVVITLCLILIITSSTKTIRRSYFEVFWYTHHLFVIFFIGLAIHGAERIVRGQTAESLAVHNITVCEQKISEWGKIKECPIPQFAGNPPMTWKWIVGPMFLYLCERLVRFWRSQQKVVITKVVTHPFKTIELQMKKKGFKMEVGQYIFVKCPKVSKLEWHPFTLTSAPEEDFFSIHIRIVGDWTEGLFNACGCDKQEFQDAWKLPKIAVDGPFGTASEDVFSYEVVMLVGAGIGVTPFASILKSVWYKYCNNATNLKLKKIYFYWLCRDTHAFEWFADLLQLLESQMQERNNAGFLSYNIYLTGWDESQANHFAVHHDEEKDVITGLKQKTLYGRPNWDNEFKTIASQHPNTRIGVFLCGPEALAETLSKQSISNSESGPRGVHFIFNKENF
Chain of NADPH oxidase 5 (Homo sapiens) (Q96PH1 whole entry, looked up): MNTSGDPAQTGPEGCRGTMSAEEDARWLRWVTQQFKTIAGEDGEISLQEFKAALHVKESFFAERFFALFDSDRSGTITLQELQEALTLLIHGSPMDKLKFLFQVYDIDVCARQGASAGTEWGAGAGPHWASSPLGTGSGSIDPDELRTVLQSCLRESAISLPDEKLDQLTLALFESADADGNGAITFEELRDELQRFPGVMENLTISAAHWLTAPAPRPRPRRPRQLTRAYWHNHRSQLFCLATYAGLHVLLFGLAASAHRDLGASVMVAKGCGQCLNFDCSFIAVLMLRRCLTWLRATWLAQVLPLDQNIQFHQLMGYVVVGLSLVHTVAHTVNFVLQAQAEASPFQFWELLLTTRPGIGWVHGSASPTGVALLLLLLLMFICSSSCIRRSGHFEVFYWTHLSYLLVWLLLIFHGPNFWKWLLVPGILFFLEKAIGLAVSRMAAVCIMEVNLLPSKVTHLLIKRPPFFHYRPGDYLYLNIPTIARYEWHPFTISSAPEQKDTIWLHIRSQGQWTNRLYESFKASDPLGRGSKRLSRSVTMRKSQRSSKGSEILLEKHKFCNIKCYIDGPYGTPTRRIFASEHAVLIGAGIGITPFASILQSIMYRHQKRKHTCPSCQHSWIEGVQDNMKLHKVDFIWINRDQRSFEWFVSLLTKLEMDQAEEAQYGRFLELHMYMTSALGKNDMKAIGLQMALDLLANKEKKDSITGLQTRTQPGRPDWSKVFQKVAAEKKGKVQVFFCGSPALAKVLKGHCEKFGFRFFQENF

As for `COC(=O)C1=C(C)N(Cc2ccccc2)[C@]23O[C@](C(=O)OC)(C(=O)N2[C@@H]1c1ccccc1)[C@H]1C(=O)N(C)C(=O)[C@H]13`, the z-score in experiment [1] was 0.903 (inactive) and 0.564 (inactive); in [3] it was 1.35 (inactive) and -0.228 (inactive); in experiment [4], 0.719 (inactive) and -1.26 (inactive); in experiment [5], 0.501 (inactive) and -0.562 (inactive); in experiment [6], 0.248 (inactive) and -1.16 (inactive); in experiment [7], 0.486 and 0.567. The z-score in experiment [8] is -0.56 (inactive) and -0.171 (inactive); in experiment [9], -0.329 (inactive) and 0.811 (inactive); in [10], 1.57 and 0.888. Further, the composite z-score in experiment [2] is -0.0418 and 0.223.
In the case of `CCOC(=O)c1ccc(NC(=O)O[C@H]2[C@H](OC(=O)Nc3ccccc3)[C@@H](OC(=O)Nc3ccccc3)[C@@H](OC)O[C@@H]2CO)cc1`, the z-score in experiment [1] was -1.16 (inactive) and -0.655 (inactive); in experiment [3], 5.55 (inactive) and 14.7 (active); in experiment [4], 1.05 (inactive) and 2.32 (inactive); in experiment [5], 0.199 (inactive) and 1.28 (inactive); in experiment [6] it was 0.764 (inactive) and 0.888 (inactive); in experiment [7] it was 0.139 and 0.0102. Moreover, the z-score is 0.0131 (inactive) and -4.33 (inactive) in experiment [8]; -0.578 (inactive) and -1.01 (inactive) in experiment [9]; -0.851 and -1.69 in experiment [10]. The composite z-score in [2] is 0.507 and 0.394.
For `CC(C)OC(=O)C=C1C[C@@H](c2ccccc2)O[C@@H](c2ccccc2)O1`, the z-score is 0.676 (inactive) and 0.585 (inactive) in [1]; 15.2 (active) and 23.2 (active) in experiment [3]; 1.94 (inactive) and 5.46 (inactive) in experiment [4]; 0.369 (inactive) in experiment [5]; 1.03 (inactive) and 1.37 (inactive) in experiment [6]; -0.104 and -0.0136 in [7]. In addition, the z-score in experiment [8] was -0.124 (inactive) and -0.0606 (inactive); in [9], -0.00431 (inactive) and -1.01 (inactive); in experiment [10], -0.39 and -0.392. The composite z-score in [2] was -0.0984 and 0.149.
For `CO[C@@H]1COC(=O)[C@H](Cc2ccccc2)NC(=O)CC=C[C@@H](C)[C@H](OC)COC(=O)[C@@H](C)NC(=O)CC=C[C@H]1C`, the z-score in experiment [1] is -0.582 (inactive) and 0.887 (inactive); in [3], -0.712 (inactive) and -0.142 (inactive); in [4], -0.999 (inactive) and -0.463 (inactive); in experiment [5], 0.932 (inactive) and 0.0469 (inactive); in experiment [6] it was -2.07 (inactive) and -1.44 (inactive); in experiment [7], 0.758 and 0.682. Besides, the z-score is 0.0254 (inactive) and -0.582 (inactive) in [8]; 0.859 (inactive) and 0.551 (inactive) in experiment [9]; -0.106 and 0.66 in [10]. Moreover, the composite z-score in [2] is -0.0536 and -0.425.
For `COC(=O)[C@@]1(Cc2ccccc2)[C@H]2c3cc(C(=O)N(C)C)n(Cc4ccc(C)c(F)c4F)c3C[C@H]2CN1C(=O)c1ccccc1`, the z-score was -1.18 (inactive) and -1.91 (inactive) in experiment [1]; 2.54 (inactive) and 4.12 (inactive) in experiment [3]; -0.6 (inactive) and 1.2 (inactive) in [4]; 0.425 (inactive) and 0.306 (inactive) in experiment [5]; -1.34 (inactive) and 1.21 (inactive) in [6]; 1.16 and 0.782 in experiment [7]. Moreover, the z-score is -3.14 (inactive) and 0.452 (inactive) in experiment [8]; -4.83 (inactive) and -1.66 (inactive) in experiment [9]; -5.5 and -1.88 in experiment [10]. Further, the composite z-score in [2] was 0.476 and 0.712.
Take `Cc1cc2c(nc1C)CCCN2CC(O)CN1CCCc2nc(-c3ccc(Br)cc3)ccc21` (stereo not given): the z-score in experiment [1] is -0.402 (inactive) and -0.327 (inactive); in [3] it was 12.1 (active) and 8.25 (active); in [4] it was 1.55 (inactive) and 0.974 (inactive); in experiment [5], 1.59 (inactive) and 1.02 (inactive); in experiment [6] it was 0.739 (inactive) and 0.394 (inactive); in [7], 0.0832 and -0.44. The z-score was 1.74 (inactive) and 1.1 (inactive) in [8]; -1.98 (inactive) and -1.54 (inactive) in experiment [9]; -2.82 and -2.56 in experiment [10]. For the same compound, the composite z-score in experiment [2] was 0.585 and 0.584.
For `C=CCN(Cc1ccccc1)C(=O)C1N(C(C)(C)CO)C(=O)C2C(C(=O)O)C3C=CC21O3` (stereo not given), the z-score was -0.511 (inactive) and 1.45 (inactive) in [1]; 0.0247 (inactive) and -0.244 (inactive) in experiment [3]; 0.0843 (inactive) and -0.355 (inactive) in experiment [4]; -1.15 (inactive) and -0.742 (inactive) in experiment [5]; -0.255 (inactive) and -0.354 (inactive) in [6]; 0.0613 and -0.122 in [7]. Also, the z-score is 0.515 (inactive) and 0.043 (inactive) in experiment [8]; 0.0722 (inactive) and 0.185 (inactive) in experiment [9]; 0.793 and -0.0303 in experiment [10]. For the same compound, the composite z-score in experiment [2] was -0.144 and -0.779.
On to `CCCCCN1CC=CC23O[C@@H]4C=CCCOC(=O)C4[C@H]2C(=O)N(C(C)CO)[C@@H]3C1=O` (stereo not given in full), for which the z-score in experiment [1] is 1.5 (inactive) and 0.971 (inactive); in experiment [3] it was 2.38 (inactive) and 0.551 (inactive); in experiment [4], 0.174 (inactive) and 0.44 (inactive); in [5], 0.833 (inactive) and 0.233 (inactive); in [6], 0.0882 (inactive) and 0.454 (inactive); in experiment [7], 0.154 and 0.166. For the same compound, the z-score was 1.27 (inactive) and 1.08 (inactive) in experiment [8]; 0.164 (inactive) and 0.696 (inactive) in experiment [9]; 2.09 and 2.43 in experiment [10]. In addition, the composite z-score in experiment [2] is -0.962 and 1.57.
Regarding `C=CCN(CCCC)C(=O)C(c1cccs1)N(CCOCCO)C(=O)/C=C\C(=O)O` (stereo not given), the z-score in experiment [1] was 1.59 (inactive) and 1.84 (inactive); in experiment [3], -0.0592 (inactive) and -0.28 (inactive); in experiment [4] it was -0.832 (inactive) and -0.75 (inactive); in experiment [5] it was -0.114 (inactive) and 0.0221 (inactive); in experiment [6], -1.22 (inactive) and -1.27 (inactive); in [7] it was 1.05 and 1.65. Further, the z-score in [8] is 0.0943 (inactive) and 0.209 (inactive); in [9], -0.73 (inactive) and -0.71 (inactive); in experiment [10], 0.465 and -0.0314. Also, the composite z-score in experiment [2] was -0.275 and -0.127.
Take `CC(C)[Si]1(C(C)C)OCc2cc(CCCc3cc4c(c(CCc5ccccc5)n3)[Si](C(C)C)(C(C)C)OC4)nc(CCc3ccccc3)c21`: the z-score was 2.34 (inactive) and -0.836 (inactive) in [1]; 1.1 (inactive) and 0.221 (inactive) in experiment [3]; -0.712 (inactive) and -0.436 (inactive) in experiment [4]; -1.01 (inactive) and -0.355 (inactive) in experiment [5]; -0.788 (inactive) and -0.406 (inactive) in [6]; 0.0671 and -0.999 in experiment [7]. The z-score in experiment [8] is 1.5 (inactive) and 0.412 (inactive); in experiment [9], 0.0233 (inactive) and 0.608 (inactive); in experiment [10], -2.98 and -0.0908. Further, the composite z-score in experiment [2] is -0.147 and -0.192.
